An excerpt weighted towards active compounds, which were near 8.7% of everything screened.
Sfp PPTase inh: Sfp phosphopantetheinyl transferase inhibition; 310,000 compounds, 3.5% hits; Biochemical Sfp PPTase activity, qHTS; Potency, µM, without a hit: largest response in the series, negative = inhibition, most hits filed as inhibitors; Q9F4F7;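 also: the enzyme is Sfp with the accession as filed and its product quenches rhodamine fluorescence; 0% = enzyme reaction without inhibitor and -100% = no enzyme wells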
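Step 1, compound plus 15 nM Sfp-PPTase, 15 min, room temperature. Step 2, add rhodamine-CoA (5 uM) and BHQ-2-YbbR (12.5 uM). Step 3, read 525/598 nm fluorescence at 0 and 30 min.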
12-LOX inh: inhibitors of human 12S-lipoxygenase ALOX12; P18054; purified 12hLO, xylenol orange hydroperoxide absorbance; Potency, µM (series often up to 108 µM), for inactives: top-dose activity change, negative = inhibition, actives largely listed as inhibitors; 580,000 compounds, 1.1% hits; also: % is scaled to controls: 0 for no effect and ±100 for the full control effect
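Purified human 12hLO (150 nM final) in 25 mM Hepes, 0.01% Triton X-100, pH 7.0 was preincubated 15 min at room temperature with compound. Then 40 uM arachidonic acid was added, 30 min. Hydroperoxide was read by Fe-XO absorbance ratio 573/405 nm.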
HP1b binding inh: blocks HP1-beta chromodomain binding to methylated histone tails. AlphaScreen HP1-beta / biotin-H3K9me3 peptide binding. Potency, µM (series often up to 114 µM), for inactives: at the top dose activity change, negative = inhibition, usual class: inhibitors. AID 540317. P83916. 390,000 compounds, 0.56% hits; also: nearly all actives have a fitted effect of over 70% in size
Target sequence (P83916 whole entry, looked up): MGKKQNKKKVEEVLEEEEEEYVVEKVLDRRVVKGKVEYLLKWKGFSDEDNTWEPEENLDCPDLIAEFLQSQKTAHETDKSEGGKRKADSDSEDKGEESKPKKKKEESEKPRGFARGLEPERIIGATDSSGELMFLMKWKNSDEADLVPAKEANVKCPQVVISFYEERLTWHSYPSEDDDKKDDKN
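AlphaScreen: HP1-beta (50 nM) preformed 30 min with biotin-H3(1-18)K9me3 peptide (50 nM) in PBS pH 7.4, 0.01% Tween-20. Compound added for 30 min at RT, then streptavidin donor/nickel chelate acceptor beads (10 ug/mL) for 30 min.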
G9a inh: G9a (human) methyltransferase inhibition. Q96KQ7. AID 504332. G9a H3K9 monomethylation, AlphaScreen, 2 h. 350,000 compounds, 8.8% hits. Potency, µM (highest dose often 102 µM), for inactives: at the highest dose activity, negative = inhibition, hits mostly inhibitors; also: % is scaled to controls: 0 for no effect and ±100 for the full control effect; nearly all actives have a fitted effect of over 75% in size
Target sequence (Q96KQ7 913-1193 limits assumed): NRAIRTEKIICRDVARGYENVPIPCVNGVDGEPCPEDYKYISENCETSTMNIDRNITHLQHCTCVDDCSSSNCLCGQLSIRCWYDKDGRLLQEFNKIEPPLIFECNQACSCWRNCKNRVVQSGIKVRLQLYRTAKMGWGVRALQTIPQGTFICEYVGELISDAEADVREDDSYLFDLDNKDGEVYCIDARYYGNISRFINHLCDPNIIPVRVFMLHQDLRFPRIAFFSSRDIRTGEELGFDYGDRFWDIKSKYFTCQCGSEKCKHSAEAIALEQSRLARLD
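AlphaScreen read-out: biotin-H3K9 peptide (500 nM) methylation by 20 nM enzyme with 20 uM SAM, 2 h at room temperature after 15 min compound preincubation; anti-monomethyl H3K9 antibody plus donor/acceptor beads, 10 min dark.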
JMJD2A Tudor inh: blocks the human JMJD2A Tudor domain. O75164. AlphaScreen JMJD2A-Tudor / H3K4me3 peptide binding. Potency, µM (titrated, usually from 114 µM), without a hit: at the highest dose activity change, negative = inhibition, usual class: inhibitors. 390,000 compounds, 4.4% hits; also: % is scaled to controls: 0 for no effect and ±100 for the full control effect; nearly all actives have a fitted effect of over 50% in size
BAZ2B inh: BAZ2B (human) inhibition; AID 504333; 360,000 compounds, 4.4% hits; Q9UIF8; Potency, µM (series often up to 114 µM), inactives show top-dose activity change, negative = inhibition, hits mostly inhibitors; AlphaScreen BAZ2B-H3K14Ac peptide displacement; also: % is scaled to controls: 0 for no effect and ±100 for the full control effect; nearly all actives have a fitted effect of over 60% in size
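Complex of BAZ2B and biotin-H3K14Ac (50 nM apiece) forms over 30 min at RT, then faces library compounds up to 110 uM for another 30 min; AlphaScreen beads added, 20 min dark incubation, luminescence read.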
* hit, by the source's call; [ ] = remark or other dose. Calls follow the shape of the dose curve; as a rule, active = well fitted curve in the direction sought with a large enough effect; inconclusive = small, poorly fitted or top-dose-only effect, or another doubt; inactive = no such curve, though single readings can be large; an effect the other way counts as inactive or inconclusive. Potency is read from the fitted curve at half-maximal effect.

What do the screens show for `CC[n+]1c(/C=C/c2c[nH]c3ccccc23)ccc2cc(C)ccc21`?
Sfp PPTase inh: inconclusive; 12-LOX inh: inconclusive; HP1b binding inh: -19%; G9a inh: 35µM*; JMJD2A Tudor inh: inconclusive; BAZ2B inh: inconclusive

What do the screens show for `O=C(CCSc1nnc(NC2CC2)s1)Nc1cccc(Cl)c1`?
12-LOX inh: -16%

How did CC(C)CN1C(=O)/C(=C(/C#N)C(=O)NC2CCCCC2)c2ccccc21 do in these assays?
Sfp PPTase inh: 7.1µM*; 12-LOX inh: 3%; HP1b binding inh: 9%; G9a inh: inconclusive; JMJD2A Tudor inh: inconclusive; BAZ2B inh: inconclusive

What do the screens show for `N#Cc1cccc(-c2cc(-n3ccnc3)ncn2)c1`?
Sfp PPTase inh: -3%; 12-LOX inh: inconclusive

How did FC(F)(F)c1ccc2c(c1)nc1n2[C@@H](CNC2CCC2)COC1 do in these assays?
12-LOX inh: 22%[176 µM]

What do the screens show for `Oc1ccc(C(c2nnnn2C2CCCC2)N2CCc3ccccc3C2)cc1` (stereo unspecified)?
Sfp PPTase inh: 50µM*; 12-LOX inh: inconclusive; HP1b binding inh: -10%; G9a inh: 4.5µM*; JMJD2A Tudor inh: 7%[11.4 µM]; BAZ2B inh: 56µM*

How did CCCCn1c2c(c(=O)[nH]c1=O)C(c1ccc(Br)cc1)C1=C(COC1=O)N2 (stereo unspecified) do in these assays?
12-LOX inh: -58%

How did COc1ccc(CN2CCC(C(=O)N(C)CCc3ccc(OC)c(OC)c3)CC2)c(OC)c1 do in these assays?
Sfp PPTase inh: -9%; 12-LOX inh: inconclusive; HP1b binding inh: inconclusive; G9a inh: 10µM*; JMJD2A Tudor inh: 7.9µM*; BAZ2B inh: inconclusive

Results for CCOC(=O)C1=C(C)N(C)C(=O)N(C)C1c1cccc(Br)c1 (stereo unspecified) ?
12-LOX inh: -9%

Results for CC(C)(/C=N/O)/[N+]([O-])=C/c1ccccc1 ?
Sfp PPTase inh: 8%; 12-LOX inh: inconclusive; HP1b binding inh: 37%; G9a inh: 50µM*; JMJD2A Tudor inh: -7%; BAZ2B inh: -7%

Results for CCOP(=O)(O)c1ccccc1OCCCCCOc1ccccc1P(=O)(O)OCC ?
Sfp PPTase inh: 5%; 12-LOX inh: -10%; HP1b binding inh: 28%; G9a inh: -5%[59 µM]; JMJD2A Tudor inh: -16%; BAZ2B inh: 2%

How did CC(c1ccc(F)cc1)n1c(-c2ccc3ccccc3n2)n[nH]c1=S (stereo unspecified) do in these assays?
Sfp PPTase inh: inconclusive; 12-LOX inh: inconclusive; HP1b binding inh: 9%; G9a inh: -3%[0.501 µM]; JMJD2A Tudor inh: -32%; BAZ2B inh: -33%

Results for CC(C)CN1C(=O)c2cccn2CC1C(=O)NCCCN1CCOCC1 (stereo unspecified) ?
12-LOX inh: 8%

Results for C/C(=N\NC(=O)c1cccc(N/N=C(\C)c2ccco2)c1)c1ccco1 ?
Sfp PPTase inh: 5%; 12-LOX inh: -17%; HP1b binding inh: -1%; G9a inh: 35µM*; JMJD2A Tudor inh: inconclusive; BAZ2B inh: -30%

How did S=c1[nH]c2ccc3ccccc3c2[nH]1 do in these assays?
Sfp PPTase inh: -4%; 12-LOX inh: -11%; HP1b binding inh: 25%; JMJD2A Tudor inh: -16%; BAZ2B inh: inconclusive

How did CC1CN(CCOc2cccc(Oc3ccccc3)c2)CC(C)O1 (stereo unspecified) do in these assays?
Sfp PPTase inh: 15%; 12-LOX inh: inconclusive; HP1b binding inh: inconclusive; G9a inh: 10µM*; JMJD2A Tudor inh: 20µM*; BAZ2B inh: 50µM*

Results for Fc1cccc(C2NN=C(c3ccccc3)S2)c1 (stereo unspecified) ?
Sfp PPTase inh: 14%; 12-LOX inh: -12%; HP1b binding inh: 54%; G9a inh: inconclusive; JMJD2A Tudor inh: -10%; BAZ2B inh: -3%

Results for CCCC(=O)Nc1ccc2oc(-c3cc(F)c(F)cc3Cl)nc2c1 ?
12-LOX inh: -23%

Results for CCCCC(=O)Nc1ccc(C(=O)NNC(=S)NC(=O)c2ccccc2[N+](=O)[O-])cc1 ?
Sfp PPTase inh: 35µM*; 12-LOX inh: -32%; HP1b binding inh: 27%; G9a inh: inconclusive; JMJD2A Tudor inh: -13%; BAZ2B inh: -4%

Results for Cc1ccc(-n2c(SCC(=O)NCc3ccco3)nc3sc(C)c(C)c3c2=O)cc1 ?
Sfp PPTase inh: -3%; 12-LOX inh: 0%; HP1b binding inh: 12%; G9a inh: -44%[59 µM]; JMJD2A Tudor inh: -8%; BAZ2B inh: -1%

Results for N#CC1=C(N)OC2=C(C(=O)CC(c3ccccc3Cl)C2)C1c1ccc(Cl)cc1 (stereo unspecified) ?
12-LOX inh: 16µM*

Results for COc1ccc(-c2nc(SC(CC(=O)NCc3ccccc3)c3ccc(OC)c(OC)c3)n[nH]2)cc1 (stereo unspecified) ?
Sfp PPTase inh: 7%; 12-LOX inh: -11%; HP1b binding inh: 15%; G9a inh: 45µM*; JMJD2A Tudor inh: -19%; BAZ2B inh: -20%

What do the screens show for `CCCOC(=O)C(C#N)c1nc2ccccc2nc1Cl` (stereo unspecified)?
12-LOX inh: 18µM*

What do the screens show for `CCCCCCCCC(=O)Oc1ccc(C(=O)O)cc1`?
12-LOX inh: 2%

How did COc1ccc(S(=O)(=O)N(CCc2ccccc2)CC(=O)NC(C)C)cc1 do in these assays?
Sfp PPTase inh: 8%; 12-LOX inh: 32µM*; HP1b binding inh: 11%; G9a inh: -26%[2.33 µM]; JMJD2A Tudor inh: -4%; BAZ2B inh: -31%

What do the screens show for `CCOC(=O)CNC(=O)Nc1cc(C(=O)NCc2ccc(C)cc2)ccc1N1CCCC1`?
12-LOX inh: -37%

How did N#C/C(=C\c1c(Oc2ccc(F)cc2)nc2ccccn2c1=O)c1nc2ccccc2s1 do in these assays?
12-LOX inh: inconclusive; HP1b binding inh: 40%; G9a inh: 2.2µM*; JMJD2A Tudor inh: -16%; BAZ2B inh: -4%

What do the screens show for `CC(=O)N(Cc1ccccc1)c1ccccc1C(=O)O`?
Sfp PPTase inh: 24%; 12-LOX inh: -3%; HP1b binding inh: 32%; G9a inh: 18%; JMJD2A Tudor inh: 10%; BAZ2B inh: -9%

Results for CCOC(=O)c1cnn(-c2ccccc2)c1-n1cccc1 ?
Sfp PPTase inh: 8%; 12-LOX inh: 0%; HP1b binding inh: 57%; G9a inh: 18%; JMJD2A Tudor inh: 28%; BAZ2B inh: 8%

What do the screens show for `CN(C)CCCC(=O)N1Cc2ccccc2CC2(CCN(CC3CCOCC3)CC2)C1`?
12-LOX inh: 1%[6.33 µM]

What do the screens show for `C/C=C/c1ccc(OCCn2cncn2)c(OC)c1`?
Sfp PPTase inh: inconclusive; 12-LOX inh: inconclusive; HP1b binding inh: inconclusive; G9a inh: 14µM*; JMJD2A Tudor inh: 40µM*; BAZ2B inh: 50µM*

Results for COc1ccc(-c2cc(C)nc3c(-c4ccc(OC)c(OC)c4)c(C)nn23)cc1 ?
12-LOX inh: -17%; HP1b binding inh: -20%; G9a inh: 14µM*; JMJD2A Tudor inh: 28µM*; BAZ2B inh: 20µM*
